# Unmarked numbers belong to inactive results. Records with an inconclusive call do not appear. The list shows a part of the results. Entries that show only a call come without a potency. The source made the active and inactive calls. Calls come from the whole dose curve; as a rule, active = well fitted curve in the direction sought with a large enough effect; inconclusive = small, poorly fitted or top-dose-only effect, or another doubt; inactive = no such curve, though single readings can be large; an effect the other way counts as inactive or inconclusive.
# Assays:
# [1] = qHTS for Inhibitors of the vitamin D receptor (VDR): Hit Validation using a Cytotoxicity Assay (AID 602204);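 note: cells co-treated with VDR agonist LG190178 at 300 nM; potency is the fitted concentration of half-maximal effect; nearly all actives have a fitted effect of over 75% in size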
# In short: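 Compounds stayed on cells (20,000/well, plated 4 hours earlier) for 18 hours. Viability then taken as ATP content by CellTiter-Glo, read as luminescence after 30 minutes. Controls: high-concentration cycloheximide (positive), DMSO (negative).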
# [2] = molecular target: Tumor susceptibility gene 101 protein (Homo sapiens) (UniProt Q99816); assay: qHTS Assay for Iinhibitors of HIV-1 Budding by Blocking the Interaction of PTAP/TSG101: Hit Validation (AID 651600); note: nearly all actives have a fitted effect of over 70% in size; note: potency is the fitted concentration of half-maximal effect
# Sequence of Tumor susceptibility gene 101 protein (Homo sapiens) (Q99816 whole entry, looked up, the tested form may be a part): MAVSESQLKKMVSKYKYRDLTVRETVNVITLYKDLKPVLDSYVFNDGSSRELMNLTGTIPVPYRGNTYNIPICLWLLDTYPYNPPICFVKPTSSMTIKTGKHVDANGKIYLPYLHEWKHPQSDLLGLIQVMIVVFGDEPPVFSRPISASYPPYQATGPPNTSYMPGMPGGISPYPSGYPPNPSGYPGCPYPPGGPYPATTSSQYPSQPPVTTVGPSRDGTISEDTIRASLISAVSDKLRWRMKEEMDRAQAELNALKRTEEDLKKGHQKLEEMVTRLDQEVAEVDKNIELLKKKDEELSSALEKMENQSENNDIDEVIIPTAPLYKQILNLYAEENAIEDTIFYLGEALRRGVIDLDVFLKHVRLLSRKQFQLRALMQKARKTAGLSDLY
# In short: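 Tsg101 binding domain 10 uM + FITC-PTAP peptide 50 nM (final), 10 mM HEPES pH 7.5/0.15 M NaCl/0.01% Tween 20/3 mM EDTA/0.1 mM TCEP; 20 min RT; FP read, FITC filters.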
# [3] = qHTS screen for small molecules that inhibit ELG1-dependent DNA repair: Hit Confirmation with MMS Viability (AID 624251); note: potency is the fitted concentration of half-maximal effect;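 note: viability read 16 h after compound addition; nearly all actives have a fitted effect of over 60% in size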
# In short: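 CellTiter-Glo viability of ELG1-luc HEK293T cells after 16 h with compound plus 10 µM MMS.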
# [4] = molecular target: ATPase family AAA domain-containing protein 5 (Homo sapiens) (UniProt Q96QE3); assay: qHTS screen for small molecules that inhibit ELG1-dependent DNA repair in human embryonic kidney (HEK293T) cells expressing luciferase-tagged ELG1: Hit Confirmation using MMS Stimulated ELG1 (AID 624249); note: nearly all actives have a fitted effect of over 60% in size; note: potency is the fitted concentration of half-maximal effect
# Sequence of ATPase family AAA domain-containing protein 5 (Homo sapiens) (Q96QE3 whole entry, looked up, the tested form may be a part): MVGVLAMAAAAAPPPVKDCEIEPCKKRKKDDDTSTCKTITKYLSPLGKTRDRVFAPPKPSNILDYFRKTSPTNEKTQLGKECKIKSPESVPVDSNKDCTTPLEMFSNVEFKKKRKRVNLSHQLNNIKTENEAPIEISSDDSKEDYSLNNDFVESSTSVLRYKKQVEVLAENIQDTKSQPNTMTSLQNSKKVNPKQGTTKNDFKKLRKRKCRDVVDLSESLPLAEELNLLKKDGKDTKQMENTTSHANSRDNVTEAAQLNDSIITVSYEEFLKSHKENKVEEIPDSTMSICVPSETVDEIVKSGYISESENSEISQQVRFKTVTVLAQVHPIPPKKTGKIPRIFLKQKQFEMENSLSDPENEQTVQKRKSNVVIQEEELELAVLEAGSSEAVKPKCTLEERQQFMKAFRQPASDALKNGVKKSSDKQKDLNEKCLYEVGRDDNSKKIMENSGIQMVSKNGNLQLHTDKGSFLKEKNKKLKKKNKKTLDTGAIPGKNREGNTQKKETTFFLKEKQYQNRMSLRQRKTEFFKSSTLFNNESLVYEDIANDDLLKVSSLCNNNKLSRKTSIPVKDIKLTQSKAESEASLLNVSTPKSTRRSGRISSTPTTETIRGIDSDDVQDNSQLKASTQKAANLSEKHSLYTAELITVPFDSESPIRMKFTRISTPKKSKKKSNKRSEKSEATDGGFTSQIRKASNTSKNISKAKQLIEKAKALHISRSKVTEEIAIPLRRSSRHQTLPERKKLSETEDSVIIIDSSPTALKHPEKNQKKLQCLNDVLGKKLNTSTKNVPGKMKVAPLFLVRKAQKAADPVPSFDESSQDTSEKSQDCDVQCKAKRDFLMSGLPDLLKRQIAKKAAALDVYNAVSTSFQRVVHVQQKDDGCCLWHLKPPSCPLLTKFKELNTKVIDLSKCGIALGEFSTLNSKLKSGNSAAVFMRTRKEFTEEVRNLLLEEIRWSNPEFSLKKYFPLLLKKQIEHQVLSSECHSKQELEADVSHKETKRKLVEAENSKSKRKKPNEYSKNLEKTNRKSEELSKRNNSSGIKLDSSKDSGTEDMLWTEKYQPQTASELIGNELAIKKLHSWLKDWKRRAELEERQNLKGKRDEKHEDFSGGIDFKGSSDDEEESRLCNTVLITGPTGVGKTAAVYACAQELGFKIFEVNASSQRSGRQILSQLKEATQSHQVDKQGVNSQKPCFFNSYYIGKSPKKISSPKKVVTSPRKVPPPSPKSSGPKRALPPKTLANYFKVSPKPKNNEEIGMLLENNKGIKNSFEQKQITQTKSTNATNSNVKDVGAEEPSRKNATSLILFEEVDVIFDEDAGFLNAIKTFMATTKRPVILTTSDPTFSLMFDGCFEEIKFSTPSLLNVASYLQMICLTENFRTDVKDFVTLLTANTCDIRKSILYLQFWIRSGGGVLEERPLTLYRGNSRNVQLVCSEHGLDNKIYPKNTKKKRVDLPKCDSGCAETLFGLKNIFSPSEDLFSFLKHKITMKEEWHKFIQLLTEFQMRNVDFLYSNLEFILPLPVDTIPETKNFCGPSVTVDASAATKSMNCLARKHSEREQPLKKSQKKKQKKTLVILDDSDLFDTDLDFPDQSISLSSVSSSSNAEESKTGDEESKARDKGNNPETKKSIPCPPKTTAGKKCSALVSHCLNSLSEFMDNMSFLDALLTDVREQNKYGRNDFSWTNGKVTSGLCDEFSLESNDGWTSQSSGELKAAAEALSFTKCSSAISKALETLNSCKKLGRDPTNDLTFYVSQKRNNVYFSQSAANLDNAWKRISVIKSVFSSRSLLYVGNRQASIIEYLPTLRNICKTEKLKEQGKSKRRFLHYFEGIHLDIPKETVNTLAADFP
# In short: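 Luminescence read-out (Amplight) of an ELG1-luc reporter in HEK293T cells after 16 h of compound exposure under MMS stimulation at 10 µM final. Inhibition appears as reduced luciferase activity.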
# [5] = molecular target: Luciferin 4-monooxygenase (Photinus pyralis) (UniProt P08659); assay: Biochemical firefly luciferase enzyme assay for NPC (AID 624030);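 note: purified P. pyralis luciferase at 10 nM with luciferin and ATP substrate; series mostly up to about 59 µM; nearly all actives have a fitted effect of over 70% in size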
# Sequence of Luciferin 4-monooxygenase (Photinus pyralis) (P08659 whole entry, looked up): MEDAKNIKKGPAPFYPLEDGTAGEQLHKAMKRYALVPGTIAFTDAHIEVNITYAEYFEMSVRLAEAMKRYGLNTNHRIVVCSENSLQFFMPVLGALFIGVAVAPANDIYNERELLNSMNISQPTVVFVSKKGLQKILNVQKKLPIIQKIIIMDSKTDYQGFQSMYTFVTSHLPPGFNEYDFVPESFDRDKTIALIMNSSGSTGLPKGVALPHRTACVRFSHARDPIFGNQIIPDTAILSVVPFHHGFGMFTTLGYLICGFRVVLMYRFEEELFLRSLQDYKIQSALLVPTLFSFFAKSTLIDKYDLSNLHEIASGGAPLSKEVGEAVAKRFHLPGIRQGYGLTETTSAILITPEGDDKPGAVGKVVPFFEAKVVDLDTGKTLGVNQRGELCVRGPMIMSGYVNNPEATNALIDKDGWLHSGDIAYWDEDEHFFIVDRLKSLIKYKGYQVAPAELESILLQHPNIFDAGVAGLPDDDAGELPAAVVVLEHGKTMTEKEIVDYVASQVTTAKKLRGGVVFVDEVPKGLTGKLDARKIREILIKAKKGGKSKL
# In short: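 Purified P. pyralis luciferase at 10 nM in 50 mM Tris Acetate (final), luminescence read within 5 minutes of enzyme addition to compounds. Activity normalised to PTC124 versus DMSO; concentration-response curves classed by r2, magnitude and activity.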
# [6] = molecular target: Cytochrome P450 3A4 (Homo sapiens) (UniProt P08684); assay: qHTS Assay for Activators of Cytochrome P450 3A4 (AID 885); note: nearly all actives have a fitted effect of over 65% in size
# Sequence of Cytochrome P450 3A4 (Homo sapiens) (P08684 whole entry, looked up): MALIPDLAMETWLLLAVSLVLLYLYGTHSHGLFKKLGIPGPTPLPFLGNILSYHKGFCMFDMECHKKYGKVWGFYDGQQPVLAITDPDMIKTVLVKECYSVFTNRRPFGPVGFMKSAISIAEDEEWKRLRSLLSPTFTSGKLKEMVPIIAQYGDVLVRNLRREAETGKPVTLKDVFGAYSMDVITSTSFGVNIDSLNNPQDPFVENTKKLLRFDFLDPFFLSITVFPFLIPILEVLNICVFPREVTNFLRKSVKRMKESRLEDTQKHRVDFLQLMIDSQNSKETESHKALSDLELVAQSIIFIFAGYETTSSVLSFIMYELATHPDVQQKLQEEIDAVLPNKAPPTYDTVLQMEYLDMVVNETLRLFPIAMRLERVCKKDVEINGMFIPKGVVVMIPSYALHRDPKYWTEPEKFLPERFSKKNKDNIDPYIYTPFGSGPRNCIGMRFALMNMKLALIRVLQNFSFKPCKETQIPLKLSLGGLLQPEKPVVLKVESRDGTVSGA
# In short: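 Luminescent readout of luciferin formed from 25 uM Luciferin-PPXE (KM level) by 20 nM CYP3A4 in 200 mM KPO4, with 60 min NADPH-driven reaction at room temperature after 10 min compound exposure. Ketoconazole (57 uM) defined 100% inhibition.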
# [7] = Confirmation and Secondary Assay for Modulators of Hemoglobin Beta Chain Splicing at IVS2 654 locus (AID 910);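 note: HeLa cells stably carrying EGFP split by mutant beta-globin IVS2-654 intron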
# In short: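 HeLa cells stably expressing EGFP interrupted by β-globin IVS2-654 intron, seeded overnight in Opti-MEM/2% FCS, then treated 2 days at 37 °C. Restored splicing read as total peak GFP intensity per well by laser scanning cytometry (488 nm excitation, 500–520 nm emission); 500 nM antisense PNA as control.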
# [8] = Confirmation and Secondary Assay for Modulators of Hemoglobin Beta Chain Splicing at IVS2 705 locus (AID 930);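 note: HeLa cells stably expressing the EGFP-705 splicing reporter; series mostly up to about 46 µM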
# In short: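 Restored EGFP fluorescence after 2-day compound exposure reports splicing correction in IVS2-705 EGFP reporter HeLa cells; positive control was 500 nM splice-blocking PNA oligo. Signal measured as well total peak GFP intensity (488 nm excitation).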
structure (smiles),measurement,setting,value
Cc1cccc([C@H]2[C@@H]3C=CC[C@@H](C)[C@@H]3C(=O)N2Cc2ccccc2)c1,Potency,[1],23.8 µM (active)
COc1ccc(OC)c(-c2c3cc(O)c(=O)cc-3oc3cc(O)c(O)cc23)c1,Potency,[2],32.6 µM (active)
CN(C)c1ccnc2sc3c(=O)n(Cc4ccccc4)cnc3c12,Potency,[3],inactive
CN(CC1CCCO1)S(=O)(=O)c1ccc(C(=O)Nc2ccc(F)cc2)cc1 (stereo not drawn),Potency,[4],22.3 µM (active)
Clc1ccc2nc(-c3ccccc3)nc(C(Cl)Cl)c2c1,Potency,[4],2.23 µM (active)
same,Potency,[3],3.97 µM (active)
CC12CCC(C(=O)N3CCN(c4ncccn4)CC3)(c3nc4ccccc4nc31)C2(C)C (stereo not drawn),Potency,[3],inactive
CCOC(=O)c1cccc(NC(=O)C2CCN(c3ncnc4c3nc3n4CCCCC3)CC2)c1,Potency,[3],inactive
O=C1c2ccccc2S(=O)(=O)c2cc(N3CCN(C(=O)c4ccccc4)CC3)ccc21,Potency,[2],inactive
Cc1ccccc1NC(=O)CSc1nc2ccc(Nc3nc(N4CCOCC4)nc(N4CCOCC4)n3)cc2s1,Potency,[3],inactive
CCN(CCO)CCn1c(Cc2ccccc2)nc2c1c(=O)n(C)c(=O)n2C,Potency,[5],inactive
Nc1nnc(SCC(=O)Nc2ccc3nc(SCC(=O)Nc4ccccc4)sc3c2)s1,Potency,[4],4.99 µM (active)
same,Potency,[3],5.6 µM (active)
COc1ccc(-c2nn(-c3ccccc3)cc2/C=C\C(=O)N2CCOCC2)cc1[N+](=O)[O-],Potency,[4],inactive
same,Potency,[3],inactive
CS(=O)(=O)c1ccc2nc(NC(=O)C3CCCCC3)sc2c1,Potency,[4],inactive
same,Potency,[3],inactive
CN(C)c1ccc(O)c2c1C[C@@H]1C[C@H]3C(N(C)C)C(=O)C(C(N)=O)=C(O)[C@@]3(O)C(=O)C1=C2O (stereo partly drawn),Potency,[6],inactive
same,outcome,[7],inactive
same,outcome,[8],inactive
same,Potency,[5],inactive
CSCC(C)N1CCC(n2nccc2NC(=O)CCCc2ccccc2)CC1 (stereo not drawn),Potency,[2],13 µM (active)
CCOC(=O)[C@H](CCc1ccccc1)NC(C)C(=O)N1CC2(CC1C(=O)O)SCCS2 (stereo partly drawn),Potency,[5],inactive
COc1ccc(NC(=O)c2sc3nc(C)nc(N4CCN(c5ccccn5)CC4)c3c2C)c(OC)c1,Potency,[3],inactive
CC[C@H](C)[C@H](NC(=O)[C@H](CO)NC(=O)[C@H](CC(N)=O)NC(=O)[C@H](CC(C)C)NC(=O)[C@H](Cc1ccc(O)cc1)NC(=O)[C@H](CCCCN)NC(=O)[C@H](CCCCN)NC(=O)[C@@H](NC(=O)[C@H](C)NC(=O)[C@H](CCSC)NC(=O)[C@H](CCC(N)=O)NC(=O)[C@H](CCCCN)NC(=O)[C@H](CCCNC(=N)N)NC(=O)[C@H](CC(C)C)NC(=O)[C@H](CCCNC(=N)N)NC(=O)[C@@H](NC(=O)[C@H](Cc1ccc(O)cc1)NC(=O)[C@H](CC(N)=O)NC(=O)[C@H](CC(=O)O)NC(=O)[C@@H](NC(=O)[C@H](Cc1ccccc1)NC(=O)[C@@H](NC(=O)[C@H](C)NC(=O)[C@H](CC(=O)O)NC(=O)[C@H](CO)NC(=O)[C@@H](N)Cc1c[nH]cn1)C(C)C)[C@@H](C)O)[C@@H](C)O)C(C)C)C(=O)N[C@@H](CC(C)C)C(=O)N[C@@H](CC(N)=O)C(=O)O,Potency,[5],inactive
CC(=O)c1c(C)n(-c2ccc(C)cc2)c2ccc(O)cc12,Potency,[4],inactive
same,Potency,[3],inactive
CC(C)(CNC(=O)c1ccc(Cl)c(S(=O)(=O)N2CCc3ccccc3C2)c1)N1CCOCC1,Potency,[4],1.58 µM (active)
same,Potency,[3],1.99 µM (active)
Cc1ccc(C(=O)[C@H](C)CN2CCCCC2)cc1,Potency,[5],inactive
COc1ccc(NC(C)=O)cc1NC(=O)CN1CCN(C2c3ccccc3-c3ccccc32)CC1,Potency,[3],inactive
NC(=O)c1sc2nc3c(c(-c4ccccc4)c2c1N)CCC3,Potency,[4],7.05 µM (active)
same,Potency,[3],inactive
Cc1ccc(Nc2nc(N3CCOCC3)nc(N3CCOCC3)n2)cc1Cl,Potency,[3],inactive
CCc1ccc(N(CC)c2ncnc3nc[nH]c23)cc1,Potency,[4],17.7 µM (active)
same,Potency,[3],inactive
OCCCNc1nccc(-c2cc(Nc3cccc(Cl)c3)ncn2)n1,Potency,[4],0.629 µM (active)
same,Potency,[3],2.5 µM (active)
Cc1ccc(C)c(S(=O)(=O)N2CCN(c3ncnc4sccc34)CC2)c1,Potency,[4],2.81 µM (active)
same,Potency,[3],2.5 µM (active)
CCC(=O)OCC(=O)C1(OC(=O)CC)C(C)CC2C3CCC4=CC(=O)C=CC4(C)C3(Cl)C(O)CC21C (stereo not drawn),Potency,[6],inactive
same,outcome,[7],inactive
same,outcome,[8],inactive
same,Potency,[5],inactive
CC(=O)CC/C=C(\C)CC/C=C(/C)CC/C=C(\C)CCC=C(C)C,Potency,[5],inactive
COc1ccc(OC)c(/C=C(\C#N)c2nc(-c3ccc(F)cc3)cs2)c1,Potency,[2],inactive
O=C1Nc2ccc(F)cc2C12Nc1ccccc1-c1nnc(SCc3ccccc3F)nc1O2 (stereo not drawn),Potency,[2],inactive
COc1ccc(CNc2ncnc3ccccc23)cc1,Potency,[4],1.58 µM (active)
same,Potency,[3],2.23 µM (active)
COc1ccccc1C(=O)Nc1ccc(C)c(S(=O)(=O)N2CCCCC2)c1,Potency,[4],14.1 µM (active)
same,Potency,[3],inactive
COc1ccc(NS(=O)(=O)c2ccc(Oc3c(C#N)cccc3C#N)cc2)cc1,Potency,[4],3.15 µM (active)
same,Potency,[3],4.45 µM (active)
Cc1ccc(N(Cc2ccc(C(=O)Nc3ccccc3C(=O)NCc3ccco3)cc2)S(C)(=O)=O)cc1C,Potency,[3],inactive
COc1ccc(NC(=O)C2CCC(CNc3c(N4CCCCC4)c(=O)c3=O)CC2)c(OC)c1 (stereo not drawn),Potency,[4],inactive
same,Potency,[3],inactive
CC(=O)c1cccc(-n2nnnc2SCC(=O)Nc2cc(C)on2)c1,Potency,[2],inactive
Cc1cc2oc(=O)cc(CN3CCN(S(=O)(=O)c4cccs4)CC3)c2cc1C(C)C,Potency,[4],8.88 µM (active)
same,Potency,[3],22.3 µM (active)
O=C(C1CCCN(S(=O)(=O)c2ccccc2)C1)N1CCN(c2ccc(F)cc2)CC1 (stereo not drawn),Potency,[4],4.45 µM (active)
same,Potency,[3],3.97 µM (active)
COc1ccc(S(=O)(=O)Nc2ccc3oc(C)c(C(C)=O)c3c2)cc1,Potency,[4],3.97 µM (active)
same,Potency,[3],3.97 µM (active)

# — PubChem BioAssay (NCATS)
